Source: PubChem BioAssay AID2061166 (Soto Lab, Mitchell Center for Alzheimers Disease and …, 2025)
Values without a mark were called inactive.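 The calls were made as follows: active = mean tau seeding fluorescence area under 1% of vehicle, meaning inhibition above a set limit; inactive = the rest.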

Target: Microtubule-associated protein tau (Homo sapiens) (UniProt P10636)
Test: blockers of AD brain-seeded tau fibril growth – biochemical, seed amplification, ThT fluorescence, primary screen (AID 2061166)
Conditions: Recombinant tau seeded by AD brain, ThT fluorescence AUC; at 100 µM; stronger effect = higher value

Sequence of Microtubule-associated protein tau (Homo sapiens) (P10636 whole entry, looked up): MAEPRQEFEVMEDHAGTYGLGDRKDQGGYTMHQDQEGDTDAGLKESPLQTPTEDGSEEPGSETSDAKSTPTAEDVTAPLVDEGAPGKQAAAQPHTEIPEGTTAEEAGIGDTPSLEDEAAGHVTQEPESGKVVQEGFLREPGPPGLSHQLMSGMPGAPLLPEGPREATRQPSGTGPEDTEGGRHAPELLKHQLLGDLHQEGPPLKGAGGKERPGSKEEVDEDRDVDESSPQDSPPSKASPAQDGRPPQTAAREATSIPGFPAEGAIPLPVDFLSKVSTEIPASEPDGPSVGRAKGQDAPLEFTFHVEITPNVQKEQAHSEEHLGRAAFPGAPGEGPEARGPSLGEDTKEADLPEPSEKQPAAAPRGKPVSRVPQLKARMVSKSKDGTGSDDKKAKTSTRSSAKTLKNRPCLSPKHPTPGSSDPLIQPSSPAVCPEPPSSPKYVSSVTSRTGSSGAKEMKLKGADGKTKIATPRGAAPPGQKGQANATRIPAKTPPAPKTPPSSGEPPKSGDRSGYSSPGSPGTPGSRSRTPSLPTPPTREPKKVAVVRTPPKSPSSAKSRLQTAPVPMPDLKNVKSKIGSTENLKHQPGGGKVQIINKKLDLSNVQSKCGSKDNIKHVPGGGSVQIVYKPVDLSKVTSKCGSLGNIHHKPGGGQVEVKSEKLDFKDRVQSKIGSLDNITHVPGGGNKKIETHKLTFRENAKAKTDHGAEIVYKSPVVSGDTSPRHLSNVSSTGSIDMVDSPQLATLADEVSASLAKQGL

SMILES | inhibition [%]
c1cncc(C2=NCCC2)c1 | 32.6
CNC(=O)Oc1cccc2ccccc12 | 63.7
COc1ccc(C(CN(C)C)C2(O)CCCCC2)cc1 (configuration not stated) | 40.8
COc1ccc2c(c1)[nH]c1c(C)nccc12 | 35.5
Cn1cc(C2=C(c3cn(C4CCN(Cc5ccccn5)CC4)c4ccccc34)C(=O)NC2=O)c2ccccc21 | 18.6
Cc1cccc(C(C)c2cnc[nH]2)c1C (configuration not stated) | 17.4
Cn1c(CCCC(=O)O)nc2cc(N(CCCl)CCCl)ccc21 | 48
O=c1c2ccccc2[se]n1-c1ccccc1 | 51.6
COc1ccc(C(=O)O)cc1OC | 11.4
O=C(CS(=O)C(c1ccccc1)c1ccccc1)NO (configuration not stated) | 7.82
O=C1C=C2C=CC3CC2(O1)C1CCCCN31 (configuration not stated) | 17
COc1ccc2c3c([nH]c2c1)C(C)=NCC3 | 11.8
